From PubChem BioAssay
Most compounds without a hit are left out; they make up all but 2.4% or so of the library.
TGFb inhibitor = blocks TGF-b signaling | HepG2 CAGA-GFP TGF-b/SMAD3 reporter, GFP fluorescence, 18 h; TGF-beta stimulated, 500 pg/mL final | Potency, µM (series often up to 46.1 µM), most hits filed as inhibitors | actives 1.2% (n = 410,000) | AID 588855; note: nearly all actives have a fitted effect of over 65% in size
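Per well, imaged GFP fluorescence of HEPG2 CAGA-GFP cells gives the signal; cells get compound, then TGF-beta (500 pg/mL final), 18 h at 37 degrees C; %Activity versus -TGF-beta and +DMSO controls.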
Apoferritin bind = candidate novel general anesthetic via apoferritin binding; actives 0.074% (n = 350,000); apoferritin/1-aminoanthracene competitive binding, fluorescence; P02791; Potency, µM (top dose mostly 77.5 µM), hits mostly inhibitors; note: nearly all actives have a fitted effect of over 20% in size
Target sequence (P02791 2-175 limits assumed): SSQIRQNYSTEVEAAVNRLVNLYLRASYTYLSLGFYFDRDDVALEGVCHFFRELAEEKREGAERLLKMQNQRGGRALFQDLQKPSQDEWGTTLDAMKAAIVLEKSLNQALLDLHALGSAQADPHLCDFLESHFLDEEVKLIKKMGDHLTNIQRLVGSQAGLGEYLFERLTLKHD
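Horse-spleen apoferritin (10 uM) was mixed with 50% saturated 1-aminoanthracene in PBS, exposed to compounds for 10 min at room temperature, and read for fluorescence (ex 380 nm, em 535 nm). Competitive displacement was fitted with a four-parameter Hill equation.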
HepG2 viability = kills HepG2 cells in TGF-b inhibitor counter-screen; HepG2 CAGA-GFP viability, ATP luminescence, 18 h; Potency, µM (top dose mostly 46.1 µM), usual class: cytotoxic; actives 0.76% (n = 410,000); AID 588856
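CellTiter-Glo luminescence gave cytotoxicity after 18 hours at 37 degrees C. The cells were HepG2 CAGA-GFP in 1% FBS DMEM, stimulated with 500 pg/mL TGF-beta after compound addition. %Activity was normalised to no-cell wells (complete cell-killing) and DMSO (no toxicity), and curves were fitted and classified.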
ATXN2 expr inh = inhibitors of ATXN2 expression | Potency, µM (series often up to 57 µM), actives largely listed as inhibitors | AID 1745845 | actives 0.72% (n = 360,000) | HEK-293 ATXN2-luciferase reporter, luminescence, 24 h; note: nearly all actives have a fitted effect of over 55% in size
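qHTS (up to 57 uM final) was run with 24 h compound exposure of reporter cells at 37 °C. Each well was multiplexed: SteadyGlo luminescence measured ATXN2-luciferase expression after a fluorogenic Gly-Phe-AFC viability readout (25 uM final).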
ATXN viability = viability counter-screen for ATXN expression inhibitors; AID 651635; Potency, µM (highest dose often 56.7 µM), hits mostly cytotoxic; actives 0.49% (n = 400,000); S2 cells (HEK-293 line with an ATXN2-luciferase reporter) viability, CellTiter-Fluor protease fluorescence, 24 h; note: nearly all actives have a fitted effect of over 40% in size
Numbers stand for hits; - = inactive; ? = inconclusive; . = no result given; [ ] = remark or other dose. Calls come from the whole dose curve; as a rule, active = well fitted curve in the direction sought with a large enough effect; inconclusive = small, poorly fitted or top-dose-only effect, or another doubt; inactive = no such curve, though single readings can be large; an effect the other way counts as inactive or inconclusive.

SMILES	TGFb inhibitor	Apoferritin bind	HepG2 viability	ATXN2 expr inh	ATXN viability
O=C(C=Cc1ccccc1F)c1ccccc1	11µM	.	-	?	.
COc1cc(-c2noc(-c3ccc(NC4CCCC4)c([N+](=O)[O-])c3)n2)cc(OC)c1OC	-	?	-	-	-
NC(=O)NC1N=C([O][Al])NC1=O (stereo not given)	.	.	.	-	-
O=C1Nc2cc(C(=O)NCCCN3CCCC3)ccc2S/C1=C/c1cccc(Cl)c1	?	.	16µM	.	?
Cc1c(C(=O)NCC(C)C)sc2ncnc(NCC3CCCO3)c12 (stereo not given)	.	.	.	.	-
Cc1ccc(C(=O)NCc2ccccn2)cc1Cl	-	-	-	.	-
Cc1cc(SCC(N)=O)nc(SCC(=O)c2ccccc2)n1	-	-	-	-	?
C=C1C=C(C(F)F)n2ncc(C(=O)Nc3ccc(Br)cc3C(F)(F)F)c2N1	-	.	-	.	.
O=C(CSc1nnc2c(Cl)cc(C(F)(F)F)cn12)N(Cc1ccccc1)Cc1ccccc1	-	-	11µM	-	-
O=C(Oc1cc(Cl)ccc1Cl)c1ccc(N2CCOCC2)c([N+](=O)[O-])c1	-	?	-	-	-
O=C1Cc2cc(CCN3CCN(c4nsc5ccccc45)CC3)c(Cl)cc2N1	.	-	.	?	35µM
COc1ccc(OC)c(NC(=O)c2cccc(N3C(=O)C4C5CCC(C5)C4C3=O)c2)c1 (stereo not given)	-	?	-	-	-
Cc1ccc(C)c(CN2C(=O)c3ccccc3S(=O)(=O)c3ccc(C(=O)NCCCN4CCCC(C)C4)cc32)c1 (stereo not given)	.	?	11µM	.	.
COc1ccc(S[C@@H](CCN2CC[C@H](C)CCC2=O)c2ccccc2)cc1	16µM	.	-	?	?
O=C(COc1ccc(-c2ccccc2)cc1)N/N=C/c1cc(O)ccc1Br	12.6µM	?	-	-	?
O=C1c2cccc(NCCCNCCO)c2C(=O)c2cccc(NCCCNCCO)c21	16µM	.	-	13µM	.
Cc1ccc(Sc2ncnc3onc(C)c23)cc1	-	?	-	-	-
Oc1cc(Nc2ccccc2)cc2cccnc12	32µM	.	11µM	32µM	?
C/C(=N\NC(N)=S)C1=CCC2C3CC[C@H]4CC(O)CC[C@]4(C)C3CC[C@]12C (stereo not given in full)	?	-	-	.	4.5µM
C=CCOC(=O)C(C(C)=O)C(NC(=O)OC)c1cccc(C(F)(F)F)c1 (stereo not given)	.	-[15.3 µM]	.	.	.
CN(C)c1ccc(/C=C2\C=Cc3ccccc32)c(Cl)c1	-	.	-	.	.
O=C(NCCCN1CCN(c2ccc(F)cc2)CC1)c1ccc2nc(Cc3ccccc3)oc2c1	11µM	-	-	?	.
O=C(NCCS(=O)(=O)NCCc1ccccc1)c1ccc2c(c1)OCO2	-	.	-	-	-
CCN(CC)CCNC(=O)c1nn(-c2ccc(Cl)cc2)c2c1CCc1cc(OC)ccc1-2	?	.	14µM	?	?
CCOc1ccccc1CNC(=O)Cn1nc(C)c2c(C)n(-c3ccc(C)cc3)nc2c1=O	5µM	-	-	.	?
O=C(Nc1ccc(N2CCCCCC2)cc1)c1ccccc1Cl	-	?	-	-	?
c1ccc2sc(N3CCCCC3)nc2c1	-	.	-	-	-
CCCCCOc1c(Cl)cc(C(=O)N(Cc2ccc(C)o2)C2CCS(=O)(=O)C2)cc1Cl (stereo not given)	17.8µM	-	-	?	?
